Inconclusive results are not listed. Values without a mark were called inactive. Calls follow the shape of the dose curve; as a rule, active = well fitted cell-killing curve with a large enough effect in the repeat runs (not every such curve was filed as active); inconclusive = weak or mixed curves, or effect the other way; inactive = no such curve, though single readings can be large or run the other way.
Assay: qHTS assay to identify small molecule antagonists of the farnesoid-X-receptor (FXR) signaling pathway - cell viability counter screen (AID 743221); also: nearly all actives have a fitted effect of over 50% in size
Conditions: FXR-bla HEK293T viability, CellTiter-Glo luminescence, 16 h; series mostly up to 62.6 µM; activity change, negative = cytotoxicity: at the top concentration
From the text: National Center for Advancing Translational Sciences [NCATS]
NIH Chemical Genomics Center [NCGC]
U.S. Environmental Protection Agency [EPA]
National Institutes of Environmental Health Sciences [NIEHS]
National Toxicology Program [NTP]
U.S. Food and Drug Administration [FDA]
The farnesoid-X-receptor (FXR), a nuclear hormone receptor, is highly expressed in liver, intestine, kidney and adrenal cortex. Natural ligands of FXR are the bile acids (Cholic acid, Chenodeoxy cholic acid etc). FXR is an important regulator of diverse metabolic pathways, including the bile acid homeostasis, lipid and glucose metabolisms. FXR regulates the expression of target genes by binding either as a monomer or as a heterodimer with the retinoid X receptor (RXR). Numerous studies have reported that FXR exerts protective function during cholestasis, diabetes, liver regeneration, and cancer. To identify compounds that inhibit FXR signaling, GeneBLAzer FXR-UAS-bla HEK 293T cell line (Invitrogen, Carlsbad, CA) containing a beta-lactamase reporter gene under the control of a UAS response element was used to screen the Tox21 10K compound library. The cytotoxicity of the Tox21 compound library against the FXR-bla cell line was tested in parallel by measuring the cell viability using CellTiter-Glo assay in the same wells.
Tox21 Assay Protocol Summary:
FXR-bla cells were dispensed at 5000 cells/5uL/well in 1536-well black wall/clear bottom plates using a Multidrop Combi (Thermo Fisher Scientific, Waltham, MA) dispenser. After the assay plates were incubated at 37 C and 5% CO2 for 5 h, 23 nL of compounds dissolved in DMSO, positive controls or DMSO only was transferred to the assay plate by a Pintool station (Kalypsys, San Diego, CA), followed by addition of 1 uL Chenodeoxycholic acid (50 uM, final concentration in the wells). The assay plates were incubated at 37C for 16 h. After 1 uL of LiveBLAzerTM B/G FRET substrate was added using a Bioraptr Flying Reagent Dispenser (FRD) workstation (Beckman Coulter, Indianapolis, IN), the plates were incubated at room temperature for 2 h, and fluorescence intensity was measured by an Envision plate reader (PerkinElmer, Shelton, CT). For cell viability readout that measures cytotoxicity, 4uL/well of CellTiter-Glo reagent was added into the assay plates using a Bioraptr FRD. After 30 min incubation at room temperature, the luminescence intensity in the plates was measured using a ViewLux plate reader (PerkinElmer).
% is scaled to controls: 0 for no effect and ±100 for the full control effect.

Row | SMILES | activity change, negative = cytotoxicity
1 | CC1(C)C(=O)NC(=O)N1CO | -10.8%
2 | CO[C@@H]1[C@@H](O[C@@H]2O[C@H](C)[C@@H](O[C@H]3C[C@@](C)(O)[C@@H](O)[C@H](C)O3)[C@H](N(C)C)[C@H]2O)[C@@H](CC=O)C[C@@H](C)[C@@H](O[C@@H]2CC[C@H](N(C)C)[C@@H](C)O2)/C=C/C=C/C[C@@H](C)OC(=O)C[C@H]1OC(C)=O | -0.216%
3 | Cc1cc(C)c(C)c(O)c1 | -5.21%
4 | S=c1[nH][nH]c(=S)s1 | 7.47%
5 | CCCCCCOC(=O)c1ccccc1 | -27%
6 | C=CC(=O)NC(C)(C)C | 12.9%
7 | OCCCO | -0.136% [at 81.1 µM]
8 | CC(=O)Nc1ccn(C2COC(COC(=O)c3ccccc3)O2)c(=O)n1 (stereo not given) | -4.57%
9 | Nc1cccc2c(=O)[nH][nH]c(=O)c12 | -3.7% [at 81.1 µM]
10 | CCCCCCCCCCCCCCCCN | -5.91%
11 | OCC(O)c1ccccc1 (stereo not given) | -0.192%
12 | CCCC1CCOC(C)S1 (stereo not given) | 16%
13 | CC(C(=O)O)c1ccc2c(c1)Cc1cccnc1O2 (stereo not given) | -2.33%
14 | CS(C)=O | 15.7%
15 | Nc1ccc(-c2ccc(F)cc2)cc1 | -1.98%
16 | CCC(=O)O[C@]1(C(=O)COC)[C@@H](C)C[C@H]2[C@@H]3CCC4=CC(=O)C=C[C@]4(C)C3(F)[C@@H](O)C[C@@]21C (stereo not given in full) | 11.7%
17 | O=C1OC(=O)C2CC=CCC12 (stereo not given) | 0.0295% [at 81.1 µM]
18 | C[C@]12CCC(=O)C=C1[C@@H]1C[C@@H]1[C@H]1[C@@H]3[C@@H]4C[C@@H]4[C@@]4(CCC(=O)O4)[C@@]3(C)CC[C@@H]12 | -3.25%
19 | O=C1c2ccccc2C(=O)c2c1ccc(O)c2O | 9.15%
20 | Cc1c(Cl)cccc1Nc1ccccc1C(=O)O | 0.124%

Row | SMILES | activity change, negative = cytotoxicity
21 | CC1=CC(=C(c2ccc(N)cc2)c2ccc(N)cc2)C=CC1=N | -5.62% [at 5.95 µM]
22 | CC(C)Cc1nccs1 | 0.482% [at 81.1 µM]
23 | N#C[C@@H]1CC(F)(F)CN1C(=O)CNC1CC2CCC(C1)N2c1ncccn1 (stereo not given in full) | -1.06%
24 | COC=O | 10.8% [at 5.95 µM]
25 | CC(C)Oc1ccccc1O | 3.05%
26 | C[Si](C)(C)O[Si](C)(C)O[Si](C)(C)C | 12.9%
27 | CCCc1ccc(OC)cc1 | -0.147% [at 81.1 µM]
28 | O=c1c2ccccc2oc2ccccc12 | 3.22%
29 | CCc1cnc(C(=O)O)c(C(=O)O)c1 | 9.38% [at 81.1 µM]
30 | CC(C)(C)c1cc(C=O)cc(C(C)(C)C)c1O | -0.446%
31 | COC(=O)C(C)(C)C | 9.39% [at 81.1 µM]
32 | O=C(O)c1ccccc1-n1cc(C(=O)O)c(=O)c2cc(Nc3c(F)cc(F)cc3Cl)c(Cl)cc21 | 8.44%
33 | O=C(OC1C[C@H]2CC[C@@H](C1)[N+]21CCCC1)C(O)(c1ccccc1)c1ccccc1 (stereo not given in full) | 4.94%
34 | CCCCCCCCS | -3.27% [at 81.1 µM]
35 | CC1=C(C)C(=O)C(CCCCC#CCCCC#CCO)=C(C)C1=O | 6.25%
36 | CC1=C(C)C(=O)C(C(CCCCCC(=O)O)c2ccccc2)=C(C)C1=O (stereo not given) | -3.15%
37 | C1CCN(CN2CCCCC2)CC1 | 4.56%
38 | C[C@H](CN1CCCC1)C(=O)c1ccc(C(F)(F)F)cc1 | 0.84%
39 | CO[C@@H]1COCC[C@@H]1N[C@@H]1CC[C@@](C(=O)N2CCc3ncc(C(F)(F)F)cc3C2)(C(C)C)C1 | -9.21%
40 | O=C(N[C@@H](Cc1ccccc1)[C@@H](O)C(=O)N1C[C@@H](O)[C@@H](O)C1)c1cc2cc(Cl)ccc2[nH]1 | -17.7%

Source: PubChem BioAssay (Tox21)
